Assay results from PubChem BioAssay AID602123 (The Scripps Research Institute Molecular Screening Center, 2011).
Where “and” joins values, the source holds several entries; their conditions need not be identical. Equal entries are not always repeated. The campaign covered roughly 360,000 compounds. About 1,500 (0.42%) were called active. Cut-off read from the data, not from the text of the source: active = inhibition above about 13% (passing the limit was not always enough); inactive = the rest. Many of the other results were omitted from the sample, so actives are more common in it than they were.

target: Lon protease (Escherichia coli (strain K12)) (UniProt P0A9M0); assay: inhibitors of E. coli Lon protease, primary screen, biochemical, fluorescence polarization (AID 602123);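 note: 0% = enzyme with probe and DMSO and 100% = no enzyme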; details: purified E. coli Lon protease, at 7.94 µM, stronger effect = higher value
Sequence (P0A9M0 whole entry, looked up): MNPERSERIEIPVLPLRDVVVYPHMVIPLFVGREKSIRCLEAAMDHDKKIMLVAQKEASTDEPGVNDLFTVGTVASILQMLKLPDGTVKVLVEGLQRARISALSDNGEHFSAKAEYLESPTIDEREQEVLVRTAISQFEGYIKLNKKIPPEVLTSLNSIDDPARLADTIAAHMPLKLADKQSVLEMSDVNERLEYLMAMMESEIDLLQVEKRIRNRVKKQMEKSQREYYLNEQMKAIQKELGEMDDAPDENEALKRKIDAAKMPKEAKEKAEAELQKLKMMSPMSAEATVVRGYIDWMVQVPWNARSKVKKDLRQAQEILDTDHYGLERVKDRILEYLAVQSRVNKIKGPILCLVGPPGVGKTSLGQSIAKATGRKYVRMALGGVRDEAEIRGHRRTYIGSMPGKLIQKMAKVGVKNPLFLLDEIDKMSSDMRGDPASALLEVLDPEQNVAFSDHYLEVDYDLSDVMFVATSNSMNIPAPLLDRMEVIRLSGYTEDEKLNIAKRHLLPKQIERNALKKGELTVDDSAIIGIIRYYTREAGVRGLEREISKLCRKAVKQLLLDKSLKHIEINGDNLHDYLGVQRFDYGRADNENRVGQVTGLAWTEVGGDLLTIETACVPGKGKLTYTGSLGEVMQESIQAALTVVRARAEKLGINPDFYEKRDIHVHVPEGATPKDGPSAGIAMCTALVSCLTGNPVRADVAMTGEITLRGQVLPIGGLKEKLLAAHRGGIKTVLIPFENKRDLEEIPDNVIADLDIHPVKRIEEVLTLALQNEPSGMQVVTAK

inhibition, active:
COc1ccc(C2c3ccc(O)cc3Oc3ncn(CCCO)c(=N)c32)cc1OC (centres undefined) 58.2%, c1ccc(CSc2nnc(-c3ccco3)c(-c3ccco3)n2)cc1 86.1%, CCOC(=O)N1CCC(NC(=O)Cc2cn(C)c3ccccc23)CC1 15.9%, Cc1ccccc1Nc1nc(N)nc(CN2CCN(c3ccccn3)CC2)n1 16.7%, c1ccc(C(=NNc2nc3ccccc3s2)c2ccccn2)cc1 131%, Cc1cc2nc3c(=O)n(Cc4ccccc4)c(=O)[nH]c3nc2cc1N 182%, COc1ccc(C(=O)NC(C)CCc2ccccc2)c(OC)c1 (centres undefined) 35.8%, CC/C(C)=N/Nc1nc2sc3c(c2c(=O)[nH]1)CC(C)(C)OC3 20.9%, Clc1ccccc1CSc1nnc(-c2ccco2)c(-c2ccco2)n1 41.5%, CCCn1c(SCC(=O)Nc2c(C)cccc2C)nnc1C(C)C 14.6%, Cc1ccc2nc3c(cc(C(=O)NCCc4ccccc4)c(=N)n3CC3CCCO3)c(=O)n2c1 (centres undefined) 18.8%, CN(C)Cc1c(C(=O)N/N=C/c2ccccc2OCc2ccc(F)cc2)nnn1-c1nonc1N 18.9%, COc1ccccc1-c1cc2nc(NCc3cccc(Cl)c3)ccn2n1 19.1%, COc1cc(C(=O)NCc2ccc3c(c2)cc(C)n3C)cc(OC)c1OC 24.5%, COc1cccc2c1C(=O)c1c(O)c3c(c(O)c1C2=O)CC(O)(C(C)=NNC(=O)c1ccc(Cl)c(Cl)c1)CC3OC1CC(N)C(O)C(C)O1 (centres undefined) 636% [above what the read-out allows, likely interference]

inhibition, inactive:
COc1ccc(NC(=O)CC2C(=O)OCC3CCCCN32)cc1Cl (centres undefined) 1.67%, c1ccc(Cc2c(-c3ccco3)nc3c4ccccc4ccn23)cc1 -7.97%, Cc1ccc(N(C(=O)c2sc(C)nc2C)C(C(=O)NC(C)(C)C)c2ccncc2)cc1 (centres undefined) 2.66%, CCn1nnnc1SCC(=O)c1ccc(C)cc1C -3.48%, CC(C)(C)NC(=O)NC(=O)COC(=O)C1c2ccccc2Oc2ccccc21 7.11%, CC1=NN(C(=O)CCCc2ccccc2)C(O)(C(F)(F)F)C1 (centres undefined) -1.58%, COc1ccc(CCNC(=O)Nc2ccc3c(c2)c(=O)n(C)n3C)cc1OC 7.25%, O=S(=O)(N1CCOCC1)N1CCN(c2ccccc2F)CC1 3.92%, Cc1nc2nc3c(cn2n1)C(=O)CC(c1ccccc1)C3 (centres undefined) 6.37%, Cc1ccc2nc(-c3ccco3)c(Cc3cccc(Cl)c3)n2c1 -7.22%, CCOc1cc(S(=O)(=O)NC2CC(C)(C)NC(C)(C)C2)ccc1F -9.09%, CC(NC(=S)Nc1ccc(S(N)(=O)=O)cc1)c1ccc2c(c1)OCO2 (centres undefined) 4.89%, O=C(C1=C(O)C(=O)N(Cc2ccccc2)C1c1cccnc1)c1ccco1 (centres undefined) -4.41%, O=C(c1cccc(Br)c1)N1CCN(C2=NS(=O)(=O)c3ccccc32)CC1 -1.34%, Cc1cccc(NC(=O)COC(=O)CCc2ccccc2)c1C -6.48%, COc1ccc(-c2nc(CS(=O)CC(=O)NCc3cccnc3)c(C)o2)cc1OC (centres undefined) -14.5%, CC(C)Oc1ccc(/C=N/NC(=O)c2nnn(-c3nonc3N)c2CN(C)C2CCCCC2)cc1 1.38%, CCN1CCN(C(=O)CN(C)S(=O)(=O)c2ccc3ccccc3c2)CC1 -4.47%, COCc1cc(C(C)=O)ccc1OC -3.49%, C[C@]12C=CC(=O)C=C1CC[C@@H]1[C@@H]2C(=O)C[C@@]2(C)[C@H]1CC[C@]2(O)C(=O)CO -2.3% and 1.49%, CC1Cc2cc(/C(O)=C3\C(=O)C(=O)N(Cc4cccnc4)C3c3ccccc3F)ccc2O1 (centres undefined) -8.03%, O=S1(=O)CC(N2CCN(CCO)CC2)CN1Cc1cn(Cc2ccc(Cl)cc2)nn1 (centres undefined) -4.7%, O=C1c2ccccc2C(=O)c2c1cccc2N1CCN(Cc2ccccc2)CC1 5.59%, O=S(=O)(NCc1ccccn1)c1ccc(Br)s1 -5.95%, CCOC(=O)NC(=O)C(=CNc1cccc(OC)c1)C(=O)NC(=O)OCC -2.26%, C/C(=N/NC(=O)CSc1ccccn1)c1ccc([N+](=O)[O-])cc1 -0.59%, COC(=O)c1ccc2nc(-c3ccc(F)cc3)c(Cc3ccc(C)cc3)n2c1 -5.56%, CCN1CCN(CC(=O)c2cc(OC)c(OC)c(OC)c2)CC1 7.78%, Cc1ccccc1S(=O)(=O)NC(=O)C1(C)CCN1C(=O)C1(c2ccccc2)CCCC1 (centres undefined) -3.92%, COCCNC(=O)CN(Cc1ccco1)C(=O)CCC(=O)Nc1nccs1 -1.88%, CCCCn1c(=S)[nH]c2cc(S(=O)(=O)N3CCCCC3)ccc21 -10.8%, CCn1c(CNC(=O)c2cc(OC)c(OC)c(OC)c2)cc2cc(C)ccc21 -10.1%, Cc1ccc(N=C2SCCCN2C(=O)c2cccc(N3C(=O)CCC3=O)c2)cc1Cl 1.67%, CCOCCCNS(=O)(=O)Cc1ccccc1 5.68%, CN1/C(=c2/s/c(=C3/C(=O)N(c4ccccc4)NC3=Nc3ccccc3)n(C)c2=O)C(C)(C)c2ccccc21 -167%, CC1(C)NC(=O)N(CC(=O)Nc2ccc(-c3ccccc3)cc2)C1=O -5.51%, CC1CC(C)CN(c2ccc(S(=O)(=O)N3CCOCC3)cc2)C1 (centres undefined) 4.68%, NC(=O)C1CCCN(CC(=O)N2CCN(c3ccccc3)CC2)C1 (centres undefined) -1.63%, CCOC(=O)CC(NC(=O)C1c2ccccc2Oc2ccccc21)c1ccc(C)cc1 (centres undefined) -23.2%, COc1ccc(OC)c(NC(=O)N[C@H](Cc2ccccc2)C(=O)NN)c1 -10.1%, Cc1ccc(S(=O)(=O)CCC(=O)OCC(=O)NCCc2ccc(S(N)(=O)=O)cc2)cc1 -12.1%, COc1ccc(COC(=O)N/N=C(\C)CC(=O)Nc2ccc(Cl)cc2)cc1 9.08%, Cc1[nH]c2ccccc2c1CCN(Cc1cccs1)C(=S)NC(C)(C)C -6.78%, O=C(CSCc1ccc([N+](=O)[O-])cc1)Nc1cccc(C(=O)Nc2ccccc2C(=O)O)c1 -7.21%, O=C(C1CCCO1)N1CCN(C(=S)NC2CC2)CC1 (centres undefined) -2.14%, CC(C)N1CCC(=NNc2ccc([N+](=O)[O-])cc2S(=O)(=O)N2CCOCC2)CC1 1.91%, COc1ccc(C2C3=C(OC(C)=O)c4ccccc4C3=Nc3c2c(=O)n(C)c(=O)n3C)cc1 (centres undefined) -3.27%, CC1CN(Cc2nc3c(c(=O)n(C)c(=O)n3C)n2Cc2cccc(Cl)c2)CC(C)O1 (centres undefined) -2.4%, COCCCn1c(C(=O)NC2CCCCC2)cc2c(=O)n3cccc(C)c3nc21 -13.7%, O=[N+]([O-])c1cccc(C=NN=Cc2ccccc2O)c1 0.97%, Cc1ccc(-n2c(=O)c(C#N)cc3c(=O)n4ccccc4nc32)cc1C -8.16%, O=C(Nc1ccn(Cc2ccccc2)n1)c1n[nH]c([N+](=O)[O-])c1Cl 1.99%, CC(C)(C)C(=O)c1c(N)[nH]c(C(=O)c2ccccc2)c1-c1ccc(F)cc1 -14.5%, C/C(=N\NC(=O)c1ccc(C)cc1)C1C(=O)c2ccccc2C1=O 3.32%, CC#CC[N+](C)(C)CCCCCC 11.3%, CCC(C)c1ccc(NC(=S)NCc2ccccn2)cc1 (centres undefined) 0.44%, O=C(Cc1ccc(S(=O)(=O)N2CCCC2)s1)NC1CCCCCC1 -1.79%, CSc1ccc(S(=O)(=O)N2CCC(C(=O)NCCc3ccccc3)CC2)cc1 11%, COc1cc(Cl)c(C)cc1NC(=O)CSc1nnc(-c2ccco2)n1CC(C)C -5.33%, O=C(OC1CCOC1=O)c1ccc(-c2nc3ccccc3s2)s1 (centres undefined) -3.38%, COc1cccc(NC(=O)N2C3CCCC2CC(NC(C)=O)C3)c1 (centres undefined) -2.6%, COc1ccc(S(=O)(=O)N2CCCCC2c2cc(C(=O)NCc3ccc(F)cc3)no2)cc1 (centres undefined) -3.9%, CCC(=O)c1ccc(OCC(=O)N(CC)CC2COc3ccccc3O2)cc1 (centres undefined) 5.37%, CSc1ncccc1C(=O)NCC(c1ccco1)N1CCCCC1 (centres undefined) 2.84%, COc1cccc(N(CC(=O)NCc2ccccc2)C(=O)CCC(=O)Nc2nccs2)c1 -5.92%, CN(CC(=O)Nc1ccc(F)c(F)c1F)C(=O)C1CC(=O)N(C2CCCC2)C1 (centres undefined) -6.03%, CC(C)N(C(=O)COC(=O)c1ccccc1C(=O)N1CCN(c2ccc(F)cc2)CC1)C(C)C -12.1%, CNc1cnc(-c2cc(OC)c(OC)c(OC)c2)cn1 1.98%, COc1ccccc1Oc1ccc(N2CC(C(=O)OCC(=O)c3ccc(F)cc3)CC2=O)cc1 (centres undefined) 2.52%, CC1CC(C)CN(C(=O)COC(=O)c2ccc3ncsc3c2)C1 (centres undefined) 0.01%, CCOCCCNC(=O)C(NC(=O)c1ccccc1O)c1ccccc1 (centres undefined) 10.1%, O=C(O)c1ccc(OCC2CCCO2)cc1 (centres undefined) -7.47%, CCc1ccccc1NC(=O)CSc1nnc(CCNC(=O)OC(C)(C)C)o1 3.77%, Cc1ccc(SCC(=O)Nc2nncs2)cc1 6.67%
